Measured values taken from PubChem BioAssay (Tox21).
“And” between values parts separate entries of the source, which are not always exact repeats. Equal entries are not always repeated. Results filed as inconclusive are left out. Entries that show only a call come without a potency. The source holds several records for some structures; these can differ, active in one and inactive in another. The source made the active and inactive calls. The call rests on the fitted dose curve; in most records, active means well fitted inhibition curve with a large enough effect in the repeat runs; inconclusive means weak or mixed curves; inactive means flat fitted curve, though single readings scatter.

Each compound was assayed against Voltage-gated inwardly rectifying potassium channel KCNH2 (Homo sapiens) (UniProt Q12809) (assay: Human Ether-a-go-go-Related Gene (hERG) channel small molecule antagonists: fluorescence cell-based qHTS assay (AID 1671200; further: nearly all actives have a fitted effect of over 50% in size)). Conditions: hERG-U2OS cells, FluxOR thallium flux fluorescence; series mostly up to 76.8 µM.
Excerpt: National Center for Advancing Translational Sciences [NCATS]
U.S. Environmental Protection Agency [EPA]
National Institutes of Environmental Health Sciences [NIEHS]
National Toxicology Program [NTP]
U.S. Food and Drug Administration [FDA]
Mutations in the hERG channel cause Long QT (LQT) syndrome. LQT syndrome is a cardiac disorder which can cause ventricle arrhythmia and sudden death. Additionally, compounds which block the hERG channel can cause acquired LQT syndrome. Several FDA approved drugs have been removed from the market due to their hERG blocking activity. A cell-based hERG channel inhibition assay can be used to screen chemical compounds that inhibit hERG channel. This assay measures hERG channel activity using thallium ions as surrogate ions to measure potassium into the cells.
Tox21 Assay Protocol Summary:
hERG-U2OS cells were resuspended in culture medium and dispensed into 1536-well, black wall/clear-bottom plates at 1000cells/well/3uL using a Multidrop Combi dispenser (Thermo Fisher, Waltham, MA). After plates were incubated at 37 C overnight, 3 uL of Loading Buffer provided by FluxOR II Potassium Ion Channel Assay kit (Thermo, Carlsbad, CA) was added to each well. The assay plates were then incubated at room temperature in the dark for 1h. […] After the assay plates were incubated at room temperature for 10 min, 1 uL of Stimulus Buffer provided by FluxOR II Potassium Ion Channel Assay kit was added into each well and fluorescence intensity (480nm excitation/540nm emission) was continuously measured for 2 min at 1 second intervals using a Functional Drug Screening System (FDSS) 7000EX kinetic plate reader (Hamamatsu, Japan).
Potency means the concentration at half of the fitted maximal effect.

Sequence of Voltage-gated inwardly rectifying potassium channel KCNH2 (Homo sapiens) (Q12809 whole entry, looked up): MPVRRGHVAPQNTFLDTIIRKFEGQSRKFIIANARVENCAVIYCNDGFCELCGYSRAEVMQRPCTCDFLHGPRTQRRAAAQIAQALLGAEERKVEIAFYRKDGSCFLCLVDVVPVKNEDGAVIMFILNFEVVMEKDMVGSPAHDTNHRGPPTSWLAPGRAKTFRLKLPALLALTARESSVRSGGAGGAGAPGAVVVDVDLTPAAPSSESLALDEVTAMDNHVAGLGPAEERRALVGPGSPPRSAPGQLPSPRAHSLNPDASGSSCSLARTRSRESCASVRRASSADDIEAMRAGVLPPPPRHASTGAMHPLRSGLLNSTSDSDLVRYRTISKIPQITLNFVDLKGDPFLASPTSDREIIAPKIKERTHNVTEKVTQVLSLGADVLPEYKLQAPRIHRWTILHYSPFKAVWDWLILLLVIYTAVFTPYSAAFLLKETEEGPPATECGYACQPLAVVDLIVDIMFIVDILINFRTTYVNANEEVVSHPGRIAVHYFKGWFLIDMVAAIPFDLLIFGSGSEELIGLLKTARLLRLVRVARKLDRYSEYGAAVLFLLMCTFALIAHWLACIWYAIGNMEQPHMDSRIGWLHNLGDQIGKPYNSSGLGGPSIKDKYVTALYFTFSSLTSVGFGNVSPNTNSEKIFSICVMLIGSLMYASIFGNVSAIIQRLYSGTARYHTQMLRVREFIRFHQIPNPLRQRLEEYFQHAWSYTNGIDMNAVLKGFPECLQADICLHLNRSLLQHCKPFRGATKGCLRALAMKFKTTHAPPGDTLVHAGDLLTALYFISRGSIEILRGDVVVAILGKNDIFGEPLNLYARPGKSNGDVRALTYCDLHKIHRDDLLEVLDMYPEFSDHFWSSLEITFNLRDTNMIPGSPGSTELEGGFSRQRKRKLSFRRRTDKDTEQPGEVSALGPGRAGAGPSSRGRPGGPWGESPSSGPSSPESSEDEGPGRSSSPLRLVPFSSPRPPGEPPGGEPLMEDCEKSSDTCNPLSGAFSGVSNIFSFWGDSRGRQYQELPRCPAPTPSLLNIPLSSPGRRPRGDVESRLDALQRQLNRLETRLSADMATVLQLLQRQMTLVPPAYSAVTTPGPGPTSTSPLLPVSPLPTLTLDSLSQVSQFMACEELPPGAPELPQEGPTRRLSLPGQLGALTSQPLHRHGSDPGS

Row | Structure (SMILES) | Potency
1 | CCCCNC(=O)n1c(NC(=O)OC)nc2ccccc21 | inactive
2 | Oc1ccc(-c2ccccc2)cc1 | inactive
3 | CC(C)=CC1C(C(=O)OCc2coc(Cc3ccccc3)c2)C1(C)C (stereo not given) | inactive
4 | NNC(=S)NN | inactive
5 | Cc1cc(Cl)ccc1OCCCC(=O)O | inactive
6 | ClC1C(Cl)C(Cl)C(Cl)C(Cl)C1Cl (stereo not given) | 39.7 µM (active) and inactive and 43.6 µM (active)
7 | CCC(C)c1cc([N+](=O)[O-])cc([N+](=O)[O-])c1O (stereo not given) | inactive
8 | N#Cc1cc(Br)c(O)c(Br)c1 | inactive
9 | C=C(C)[C@H]1Cc2c(ccc3c2O[C@@H]2COc4cc(OC)c(OC)cc4[C@@H]2C3=O)O1 | inactive
10 | CC(C)(C)c1ccccc1O | inactive
11 | Nc1ccc(-c2ccc(N)c(N)c2)cc1N | inactive
12 | C=CC(=O)OCCO | inactive
13 | Oc1cc(Cl)ccc1Cl | inactive
14 | N#CC(Br)Br | inactive
15 | COP(=S)(OC)Oc1cc(Cl)c(Cl)cc1Cl | inactive
16 | O=c1oc2ccccc2c(O)c1C(CC(O)c1ccc(-c2ccc(Br)cc2)cc1)c1ccccc1 (stereo not given) | inactive
17 | CCOC(=O)C(C)OC(=O)c1cc(Oc2ccc(C(F)(F)F)cc2Cl)ccc1[N+](=O)[O-] (stereo not given) | inactive
18 | CCCCCCCCCCCOC(=O)c1ccccc1C(=O)OCCCCCCCCCCC | inactive
19 | C=CCc1ccc(OC)cc1 | inactive
20 | C[C@]12CCC(=O)C[C@@H]1CC[C@@H]1[C@@H]2CC[C@]2(C)[C@@H](O)CC[C@@H]12 | 21.6 µM (active)

Row | Structure (SMILES) | Potency
21 | Oc1cc(Cl)ccc1Oc1ccc(Cl)cc1Cl | inactive
22 | Cc1ccc2c(c1N)C(=O)c1ccccc1C2=O | inactive
23 | CCCCCc1cc(O)cc(O)c1 | inactive
24 | c1nc[nH]n1 | inactive
25 | Cc1c(COC(=O)[C@@H]2[C@H](/C=C(\Cl)C(F)(F)F)C2(C)C)cccc1-c1ccccc1 | inactive
26 | C=CCN(CC=C)C(=O)C(Cl)Cl | inactive
27 | CC(C)NC(C)C | inactive
28 | Nc1ccc(Cl)cc1N | inactive
29 | COC(=O)c1sccc1S(=O)(=O)NC(=O)Nc1nc(C)nc(OC)n1 | inactive
30 | Cc1cccc(N)c1N | inactive
31 | Nc1ccc(Cl)c(Cl)c1 | inactive
32 | O=C1C=CC(=O)C=C1 | inactive
33 | CCC(C)(C)c1ccc(O)cc1 | inactive
34 | N#CCCCl | inactive
35 | CCCCOCCOP(=O)(OCCOCCCC)OCCOCCCC | inactive
36 | CCCCN(CCCC)N=O | inactive
37 | C=C(C)C(=O)OCC1CO1 (stereo not given) | inactive
38 | CCCCCCCCOC(=O)c1ccccc1C(=O)OCCCCCCCC | inactive
39 | O=C(O)CC[N+](=O)[O-] | inactive
40 | Nc1c(Cl)cc([N+](=O)[O-])cc1Cl | inactive
